# According to the supplement of paper PMC11219838:
# Test system: Caenorhabditis elegans L1 (N2)
# Assay: survival and reproduction score of C. elegans L1 (0: 0-10 living worms, 1: 11-20, 2: 21-50, 3: >50, 4: overgrown) (score 0-4); higher = more worms, less nematicidal, active = 1 or less; extreme values may be limits of the assay
# Details: 60 µM; 6 days; temperature: 20 °C
# How it was run: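 Each 96-well well received about 20 synchronized N2 L1 worms of C. elegans, E. coli HB101 and liquid NGM, plus compound pinned to 60 µM final (0.6% v/v DMSO). Sealed plates were incubated with shaking at 200 rpm, 20 °C, for 6 days. Survival and reproduction were rated under a dissection microscope as an ordinal score of living worms per well, averaged across biological replicates. The scale spanned 0 (0–10 worms) to 4 (overgrown, starved), and there were two replicates.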
row,SMILES,survival and reproduction score
1,Cc1ccc(-c2noc(COc3cccc(C)c3)n2)cc1,4 (inactive)
2,CCOc1ccccc1-c1nc(-c2cccc(C)c2)no1,4 (inactive)
3,CCc1ccc(OCc2nc(-c3cccc(OC)c3)no2)cc1,4 (inactive)
4,CC(C)Oc1ccc(-c2nc(-c3ccncc3)no2)cc1,0 (active)
5,Cc1ccccc1-c1noc(COc2ccccc2)n1,4 (inactive)
6,Clc1ccc(OCc2nc(-c3cccnc3)no2)c(Cl)c1,4 (inactive)
7,Cc1ccc(-c2nc(-c3ccc(F)cc3)no2)cc1,0 (active)
8,O=C(CSc1nnc(-c2ccccc2)o1)Nc1cccc(Cl)c1,4 (inactive)
9,CC(C)(C)NC(=O)c1ccccc1-c1nc(-c2ccccc2)no1,4 (inactive)
10,CCOc1cc(-c2nc(-c3cc4ccccc4nc3OC)no2)cc(OCC)c1OCC,4 (inactive)
11,Cc1ccc(-c2nnc(SCC(=O)NCCc3ccccc3)o2)cc1,4 (inactive)
12,Cc1ccc(OCc2nc(-c3ccccc3)no2)c(Br)c1,4 (inactive)
13,Cc1ccc(-c2noc(-c3ccc(Br)o3)n2)s1,0 (active)
14,Cc1csc(NC(=O)CSc2nnc(-c3cccc(Cl)c3)o2)n1,4 (inactive)
15,Cc1cccc(-c2noc(-c3cccc(Br)c3)n2)c1,4 (inactive)
16,CCOc1nc(-c2ccc(C)cc2)ccc1-c1noc(-c2ccncc2)n1,4 (inactive)
17,Cc1cccc(OCc2nc(-c3ccc(-n4cccc4)cc3)no2)c1,4 (inactive)

row,SMILES,survival and reproduction score
1,O=C(CSc1nnc(-c2ccco2)o1)Nc1ccc(F)cc1,3.5 (inactive)
2,Clc1ccc(-c2noc(COc3ccc4c(c3)OCO4)n2)cc1,4 (inactive)
3,Brc1ccc(-c2noc(-c3ccc(Br)o3)n2)o1,0.5 (active)
4,Brc1ccccc1-c1nc(-c2ccccc2)no1,0 (active)
5,Cc1ccc(OCc2nc(-c3ccccc3)no2)cc1C,4 (inactive)
6,Brc1ccc(-c2noc(CSc3ccccc3)n2)cc1,0 (active)
7,Cc1cccc(-c2noc(COc3ccc(Cl)cc3)n2)c1,4 (inactive)
8,Cc1ccccc1-c1noc(-c2ccccc2OCC(N)=O)n1,4 (inactive)
9,O=C(CSc1nnc(-c2cccnc2)o1)c1ccc2ccccc2c1,4 (inactive)
10,CCOc1ccccc1-c1nc(-c2ccc(F)cc2)no1,4 (inactive)
11,CCOC(=O)c1c(NC(=O)CSc2nnc(-c3ccc(Cl)cc3)o2)sc(C(C)=O)c1C,4 (inactive)
12,O=C(CSc1nnc(-c2ccccc2)o1)NC1CC2CCC1C2 (stereo not drawn),4 (inactive)
13,COc1ccccc1OCc1nc(-c2cccc(C)c2)no1,4 (inactive)
14,Clc1ccc(-c2nc(-c3ccncc3)no2)c(Cl)c1,2 (inactive)
15,Cc1csc(NC(=O)CSc2nnc(-c3ccccc3Cl)o2)n1,4 (inactive)
16,COc1nc(C)ccc1-c1noc(-c2ccccc2C)n1,4 (inactive)
